# Reference: PubChem BioAssay (NCI)
# Compounds without any hit were thinned out: in the full panel of roughly 83,000, 20% have a hit.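 Interpretation: 100, growth as untreated; towards 0, rising growth inhibition; 0, no net growth; 0 to -100, cell death. Compounds scoring below 10 were considered active.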 A number with no mark means an inactive call. Calls of active or inactive are those of the source.
# What was measured:
# Assay in all cases: NCI-60 one-dose screen, 48 h (100 = growth as untreated, 0 = no growth, -100 = all killed)
# NCI-H522 lung = details: 10 µM unless noted
# COLO 205 colon = details: 10 µM
# MALME-3M melanoma = details: 10 µM unless noted
# SNB-75 CNS = details: 10 µM unless noted
# SNB-19 CNS = details: 10 µM unless noted
# U251 CNS = details: 10 µM unless noted
# SK-MEL-5 melanoma = details: 10 µM unless noted
# SK-MEL-2 melanoma = details: 10 µM unless noted
# EKVX NSCLC = details: 10 µM unless noted
# TK-10 renal = details: 10 µM unless noted
# ACHN renal = details: 10 µM unless noted
# SR leukemia = details: 10 µM
# IGROV1 ovarian = details: 10 µM
# T-47D breast = details: 10 µM unless noted
# HCT-116 colon = details: 10 µM unless noted
# CCRF-CEM leukemia = details: 10 µM unless noted
# RPMI-8226 leukemia = details: 10 µM unless noted
# MDA-MB-435 melanoma = details: 10 µM unless noted
Compound,growth (NCI-H522 lung),growth (COLO 205 colon),growth (MALME-3M melanoma),growth (SNB-75 CNS),growth (SNB-19 CNS),growth (U251 CNS),growth (SK-MEL-5 melanoma),growth (SK-MEL-2 melanoma),growth (EKVX NSCLC),growth (TK-10 renal),growth (ACHN renal),growth (SR leukemia),growth (IGROV1 ovarian),growth (T-47D breast),growth (HCT-116 colon),growth (CCRF-CEM leukemia),growth (RPMI-8226 leukemia),growth (MDA-MB-435 melanoma)
ClCCN(CCCl)c1nc(Cl)c(C2CC(c3ccccc3)=NN2c2ccccc2)s1 (stereo not drawn),75.1%,95.3%,113%,78.9%,79.9%,86.1%,89.1%,93.9%,89.5%,108%,89.6%,88.4%,107%,66.3%,78.3%,–,–,–
CC(C)C1c2ccc(O)cc2Oc2nc(N)c(C#N)c(N)c21 (stereo not drawn),86.4%,109%,–,–,101%,–,91%,109%,–,–,92.5%,97.1%,–,–,103%,94.8%,89.4%,103%
CC[C@@H](C)/C=C(C)/C=C/C(=O)c1c(O)c(-c2ccc(O)cc2)cn(O)c1=O,21.9%,85.2%,-7% (active),2.38% (active),–,3.54% (active),-75.6% (active),59.7%,-0.798% (active),11.6%,0.29% (active),–,–,15.8%,16.7%,9.47% (active),22.5%,–
CNC(C)Cc1ccccc1 (stereo not drawn) (tested in a mixture with another compound),82.4%,102%,103%,100%,–,89.9%,99.6%,–,–,–,95.7%,108%,101%,90.5%,100%,105%,90.4%,–
CC(=O)N1N=C(c2ccccc2)CC1c1sc(N(CCCl)CCCl)nc1Cl (stereo not drawn),72.2%,99.5%,109%,–,86.1%,92.6%,99.1%,–,90.9%,108%,99.2%,86.4%,–,82.3%,92.5%,93.5%,–,97.4%
CC(C)CCC[C@@H](C)[C@H]1CC[C@H]2[C@@H]3CC=C4C[C@@H](OC(=O)Cc5ccc(N(CCCl)CCCl)cc5)CC[C@]4(C)[C@H]3CC[C@]12C,124%,117%,–,103%,107%,109%,95.8%,94.6%,106%,159%,100%,101%,–,106%,103%,120%,108%,113%
CC1(C)CC2(CC(C)(C)c3cc(O)c(O)cc32)c2cc(O)c(O)cc21,37.4%,102%,101%,–,104%,92.3%,92.5%,110%,95.1%,117%,96.1%,70.3%,98.4%,–,85.4%,84.5%,103%,–
CNC(=O)Oc1cccc(N(C)C)c1,89.1%,108%,101%,–,102%,99.1%,99.2%,83.4%,–,108%,104%,103%,108%,104%,113%,–,101%,97.5%
COc1cc(/C=C\c2cc(OC)c(OC)c(OC)c2)cc(N/C=C\C(=O)c2ccc(OC(F)(F)F)cc2)c1OC,-54.8% (active),3.12% (active),–,-8.84% (active),74.6%,14.8%,27.6%,-13.4% (active),–,–,43%,4.84% (active),–,37.9%,8.14% (active),8.99% (active),11.8%,-42.2% (active)
Cc1ccc(C(=O)C2CN(C)CCC2(O)c2ccc(C)cc2)cc1 (stereo not drawn),111%,131%,120%,–,–,104%,114%,–,111%,108%,–,101%,–,–,107%,106%,99.9%,106%
[N-]=[N+]=NC(C(=O)O)c1ccccc1 (stereo not drawn),87.3%,104%,106%,96.6%,–,–,116%,–,99.7%,106%,100%,83.9%,98%,103%,101%,–,–,99.9%
Nc1cccc(CC(=O)Nc2ccc(S(=O)(=O)F)cc2)c1,84.8%,95.8%,90%,–,105%,102%,104%,125%,104%,107%,112%,96.7%,–,92.5%,96.9%,2.63% (active),–,89.8%
Fc1ccc(C2=NN(c3ccccc3)C(c3sc(N(CCCl)CCCl)nc3Cl)C2)cc1 (stereo not drawn),64.2%,88.6%,102%,68.7%,–,85.9%,–,–,84%,–,–,83%,82.7%,–,68.2%,83.1%,–,93.9%
COc1cc(C2=NN(c3ccccc3)C(c3sc(N(CCCl)CCCl)nc3Cl)C2)cc(OC)c1OC (stereo not drawn),69.1%,90.6%,121%,–,–,85.6%,88.4%,85.2%,78.9%,–,88.8%,84.2%,106%,68.7%,80.3%,87.9%,–,101%
O=C(CI)Nc1ccc(Br)cc1,-85% (active),-78.2% (active),-65% (active),–,92.1%,–,62.6%,76.4%,102%,–,-79.8% (active),-53% (active),-55.2% (active),–,-69.9% (active),–,36.6%,–
CN1CC2CCC(C1)C2=O,92.1%,106%,79.2%,89.3%,105%,101%,101%,95.5%,–,93%,–,82.7%,93.8%,102%,95.4%,94.4%,98.9%,97.7%
ClCCN(CCCl)c1nc(Cl)c(C2CC(c3ccc(Cl)cc3)=NN2c2cc(Cl)cc(Cl)c2)s1 (stereo not drawn),80%,105%,107%,–,88.1%,98.6%,–,96.3%,102%,109%,106%,93.1%,–,98.8%,–,–,–,103%
CC1(C)N=C(N)N=C(N)N1c1ccc(CCCCc2ccc(Cl)cc2S(=O)(=O)F)c(Cl)c1,3.95% (active),15.9%,39.3%,51.9%,36.6%,–,19.5%,38.3%,–,–,18.7%,–,30.7%,28.6%,14.9%,13.1%,17.8%,–
C=C=[CH][Sn]([c]1ccccc1)([c]1ccccc1)[c]1ccccc1,-69.4% (active),-84.2% (active),-36.6% (active),14.2%,-50% (active),–,-81.5% (active),-30.6% (active),-32.7% (active),-74.7% (active),-49.4% (active),–,-22.2% (active),-36.7% (active),-97.4% (active),-0.102% (active),-17.5% (active),-59.5% (active)
O=[N+]([O-])c1ccccc1N1CCNCC1,88.6%,104%,89%,92.5%,–,97.4%,102%,106%,104%,96.2%,105%,88.5%,85%,–,101%,112%,118%,103%
C[CH2][Sn]([CH2]C)([CH2]C)[NH]S(=O)(=O)c1ccc(C)cc1,110%,128%,110%,–,114%,99.5%,110%,119%,99%,109%,–,99.7%,111%,100%,106%,108%,115%,102%
